# Measurements published in PubChem BioAssay (NCI).
# About 79,000 compounds went through this panel and 15% of them were active in at least one assay; those are over-represented in the sample as a whole. Unmarked numbers belong to inactive results. Activity calls are given as the source filed them. No stated cut-off is given here; in the data, active means growth inhibition above about 70%; inactive means the rest. Where a SMILES comes first, the peptide text is derived from it. [ ]: non-standard residue; d: D form. The star is where a group is joined. ξ: configuration not given here. Cbz = O=C(OCc1ccccc1)*; ξNva = CCCC(N)C(=O)O
# Legend:
# [1] = NCI Yeast Anticancer Drug Screen. Data for the rad50 strain (AID 155);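 further: 0% = growth of vehicle-only cultures of the same strain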; settings: S. cerevisiae rad50 strain growth inhibition; at 50.0 µM; hits give high values
# Outline: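 Yeast carrying a defined DNA repair defect were exposed to test compounds, and growth was compared with vehicle-treated controls to give percent inhibition.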
# [2] = NCI Yeast Anticancer Drug Screen. Data for the mec2-1 strain (AID 157); settings: S. cerevisiae mec2-1 strain, at 50.0 µM, hits give high values
# Outline: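 Cells of the genetically defined mec2-1 yeast strain are incubated with test compound. Inhibition of growth is calculated against vehicle-treated controls.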
# [3] = NCI Yeast Anticancer Drug Screen. Data for the sgs1 mgt1 strain (AID 161);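 further: 0% = growth of cultures given vehicle only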; settings: S. cerevisiae sgs1 mgt1 strain, at 50.0 µM, hits give high values
# Outline: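 Inhibition of yeast growth, normalised to vehicle-treated controls, is reported for a strain bearing genetic alterations in DNA damage repair.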
# [4] = NCI Yeast Anticancer Drug Screen. Data for the cln2 rad14 strain (AID 165);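 further: 0% = growth equal to vehicle treated cultures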; settings: S. cerevisiae cln2 rad14 strain, at 50.0 µM, hits give high values
# Outline: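 The screen exposed genetically defined yeast (cln2 rad14) to test compounds and scored growth inhibition relative to vehicle-treated controls.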
# [5] = NCI Yeast Anticancer Drug Screen. Data for the bub3 strain (AID 167); settings: S. cerevisiae bub3 mutant strain, at 50.0 µM, hits give high values
# Outline: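 Compounds were applied to a genetically altered yeast strain carrying a cell-cycle control defect. Growth inhibition was scored against vehicle-treated controls.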
# [6] = NCI Yeast Anticancer Drug Screen. Data for the mlh1 rad18 strain (AID 175); settings: S. cerevisiae mlh1 rad18 strain growth inhibition; at 50.0 µM; hits give high values
# Outline: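 Compound-treated yeast growth, normalised to vehicle controls. Strain bears defined DNA repair mutations.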
SMILES,growth inhibition [1],growth inhibition [2],growth inhibition [3],growth inhibition [4],growth inhibition [5],growth inhibition [6]
CCCC(NC(=O)CNC(=O)OCc1ccccc1)C(=O)O (stereo not drawn) (Cbz-Gly-[ξNva]-OH),31.6%,7%,2.35%,19.9%,5.45%,3.95%
Cc1ccc([N+](=O)[O-])c(N)n1,3.25%,-5.65%,-2.45%,2.3%,3.8%,1.3%
NNC(=O)c1c[nH]c2ccccc2c1=O,3.7%,13.1%,0.85%,-20.6%,5.1%,5.4%
NS(=O)(=O)c1cc(Br)ccc1Br,8.2%,12.9%,-0.35%,39.6%,17.6%,-7.65%
COc1ccc(/C=N/N2CN(C(C)C(=O)O)C(C)(O)N=C2N)cc1OC (centres undefined),-14.2%,-33.8%,-20.7%,-8.95%,-25.6%,-50.8%
CCNC(=S)NCCc1c[nH]c2ccccc12,-57%,-3.55%,-7.75%,-0.4%,2.55%,-36.6%
Cn1c(O)c(C=Nc2ccccc2Cl)c(=O)n(C)c1=O,-11.1%,-4.65%,-9.7%,-38.6%,0.55%,-28.4%
O=C(O)/C=C/C(=O)Nc1ccc(Cl)cc1C(=O)c1ccccc1,24.6%,9.1%,33%,0.4%,14.6%,20.8%
Nc1nc(N)c2nc3c(nc2n1)CCCC3,-15.9%,-35.7%,-18.3%,8.95%,-13.1%,-25.7%
O=C(O)C1CCCCN1O (centres undefined),-7.85%,-2.15%,-15.9%,5.75%,10.9%,-6.15%
O=C(O)CCc1ccc2c(c1)CC1(Cc3ccccc3C1)C2,26.1%,41.8%,61.2%,52.6%,48.1%,64%
CC(=O)Nc1ccc(C(=O)C=O)cc1,-1.45%,-4.4%,4.2%,26.5%,-13.9%,-40.8%
Cc1cccc(NCc2ccncc2)n1,19.2%,9.2%,26.8%,2.15%,1.85%,6.75%
CC(C)CCC(=O)C(C)C,19.7%,-9.55%,13.2%,11.5%,10.8%,15.2%
CCOC(=O)c1sc(Nc2cc(Cl)ccc2Cl)nc1C,-6.2%,-19.6%,-9.2%,-2%,-8.3%,-15.1%
Cc1nn2c(c1C#N)NNc1c-2sc(=N)nnc1=O,-1.6%,0.5%,13.5%,-4.4%,-9.4%,15.6%
COC(=O)c1[nH]c(=O)[nH]c(=S)c1N,7.75%,21%,-10.6%,-20.6%,-17.8%,-15.8%
c1ccc(-c2coc(-c3ccccc3)n2)cc1,1.15%,8.65%,3.25%,-2%,-5.15%,-10.2%
CC(=O)Nc1ccc(S(=O)(=O)Nc2c(N)[nH]c(=S)[nH]c2=O)cc1,14%,3.9%,1.25%,-3.75%,9.5%,9.45%
CC(=O)OCC(OC(C)=O)C1OC2OC(C)(C)OC2C1OS(C)(=O)=O (centres undefined),15.2%,10.3%,17.6%,-27.6%,28.6%,4.95%

SMILES,growth inhibition [1],growth inhibition [2],growth inhibition [3],growth inhibition [4],growth inhibition [5],growth inhibition [6]
CC(C)CCc1ccc(O)cc1,5%,-10.9%,-27.2%,-31.9%,0.65%,-5.15%
COc1ccc(C)cc1NC(=S)NC(=O)c1cccc([N+](=O)[O-])c1,2.25%,4.85%,4.45%,-2.5%,20.2%,0.3%
CN(C)CCNC(=O)c1cccc2c1Oc1cccc([N+](=O)[O-])c1O2,-12.7%,-14.1%,-9.85%,14.4%,-12.1%,-34.3%
CC(=O)Nc1c(Cl)cc2c(c1Cl)Cc1cc(N(C)C)ccc1-2,-13.6%,-0.35%,0.5%,6.25%,1.75%,-9.25%
Cc1c(C(=O)O)sc2ccc([N+](=O)[O-])cc12,-8.15%,2.5%,-9.35%,-46.5%,-13.3%,-0.6%
S=C(Oc1ccccc1)Oc1ccc2ccccc2c1,9.7%,-6.8%,-9.7%,-6.55%,15.3%,-11.6%
O=C(/C=C\c1ccco1)NC(=O)NC(=O)N1CCCCC1,-0.7%,-22.3%,-2.05%,-16.4%,-9.15%,4.7%
O=C1CC(=O)N(C=C2C(=O)NC(=O)NC2=O)C(=S)N1,-11.9%,-2.15%,-18.6%,11.2%,4.6%,0.45%
CC12CC3CC(C)(C1)CC(SCCN=C(N)CCl)(C3)C2,98.5% (active),99% (active),99.3% (active),96.3% (active),99% (active),99.2% (active)
COc1cccc(/C=N/[N-]C(N)=O)c1[O-].[OH3+].[Pd+2],7.65%,8.2%,15.9%,7.4%,18.9%,21.6%
c1ccc(CN2CCC3(N4CCOCC4)C(C2)N=NN3c2ccccc2)cc1 (centres undefined),-27.9%,-9.6%,0.65%,-1.05%,-11.7%,-14.2%
Cn1c(N)c(NC(=S)NCC2CCCCC2)c(=O)n(C)c1=O,-2.8%,-5%,-1.2%,-9.6%,-3.6%,1.5%
O=C(NC(c1ccccc1)C(Cl)(Cl)c1ccccc1)c1ccccc1 (centres undefined),21.8%,-7.5%,6.4%,-0.2%,22.9%,23.3%
CC(C)c1ccc(OC(=N)c2ccccc2)cc1,1.5%,-7.35%,-9.45%,-3.95%,7.85%,3.6%
CC(=O)c1cc2cc(Br)ccc2oc1=O,13.5%,18%,16.2%,24.9%,14.4%,23.6%
COc1cccc2c(C(=O)O)cc(-c3ccc(Cl)cc3)nc12,7.85%,0.75%,19.1%,15.2%,6.9%,15.9%
O=C(O)c1cccc(C(=O)O)c1S(=O)Cc1ccccc1 (centres undefined),3.45%,-15.1%,1.2%,-0.15%,-17.1%,17.9%
Brc1cccc(-c2nnc(-c3ccc4ccccc4c3)o2)c1,-5.85%,-29.5%,6%,11.4%,-9%,-2.25%
COC(C(=O)CN(C)C)(c1ccccc1)c1ccccc1,4%,-11.1%,-1.85%,6.45%,-26.8%,23.5%
